Screening results from PubChem BioAssay.
HT1080 IDH1KD tx = qHTS for induction of synthetic lethality in tumor cells producing 2HG: qHTS for the HT-1080-IDH1KD cell line; HT-1080 IDH1 knockdown viability, ATP luminescence, 48 h; Potency, µM (doses to about 46.1 µM), inactives show at the highest dose activity, negative = toxicity, hits mostly cytotoxic; 360,000 tested, 2% active;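 also: potency is read from the fitted curve at half-maximal effect; 0% = DMSO wells and -100% = cell-free medium wells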
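Viability of IDH1-knockdown HT-1080 fibrosarcoma cells was assessed by CellTiter-Glo after 48 h at 37 °C with titrated compound; concentration-effect curves were classified by fit quality and response size.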
HT1080-NT tox = qHTS for induction of synthetic lethality in tumor cells producing 2HG: qHTS for the HT-1080-NT fibrosarcoma cell line. HT-1080-NT fibrosarcoma viability, CellTiter-Glo ATP luminescence, 48 h. Potency, µM (highest dose often 46.1 µM), for the others: at the top dose activity, negative = less viability, hits mostly cytotoxic. 360,000 tested, 1.6% active. AID 686970, 2013;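 also: NT is the 2HG producing partner of a matched IDH1 knockdown line; potency is read from the fitted curve at half-maximal effect; 0% = DMSO-treated cells and -100% = media-only wells without cells; nearly all actives have a fitted effect of over 55% in size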
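Compounds were tested in concentration-response format on HT-1080-NT cells for 48 hours at 37 degrees C. Cell viability came from CellTiter-Glo luminescence; curves were classified by r2, response magnitude and activity.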
IL1B secr inh = qHTS for Inhibitors of Inflammasome Signaling: IL-1-beta AlphaLISA Primary Screen | THP-1 LPS/ATP IL-1B secretion, AlphaLISA, 16 h; active compounds read low | activity change, % at 57.5 µM | 360,000 tested, 4.7% active; in the data active = activity change below about -50%; inconclusive = mostly about -30% to -49%; also: % is scaled to controls: 0 for no effect and ±100 for the full control effect
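THP-1 cells pretreated 1 hr with compounds (up to 57.5 uM final), then stimulated with LPS (250 ng/mL final) plus ATP (1.25 mM final); secreted IL-1B measured by AlphaLISA after 16 hr, decreased signal indicating inhibition.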
HepG2 tox = qHTS for Inhibitors of TGF-b: Cytotox Counterscreen | HepG2 CAGA-GFP viability, ATP luminescence, 18 h | Potency, µM (series often up to 46.1 µM), without a hit: top-dose activity change, negative = cytotoxicity, most hits filed as cytotoxic | 410,000 tested, 0.76% active; also: potency is read from the fitted curve at half-maximal effect
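CellTiter-Glo luminescence gave cytotoxicity after 18 hours at 37 degrees C. The cells were HepG2 CAGA-GFP in 1% FBS DMEM, stimulated with 500 pg/mL TGF-beta after compound addition. %Activity was normalised to no-cell wells (complete cell-killing) and DMSO (no toxicity), and curves were fitted and classified.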
Giardia kill = Small Molecules that selectively kill Giardia lamblia: qHTS | Giardia lamblia trophozoite viability | activity change, % at 7.66 µM, hits read low | 340,000 tested, 0.15% active | AID 540267, 2011; in the data active = activity change below about -80%; inconclusive = between about -30% and that limit;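 also: parasites exposed to compound for two days anaerobically before the ATP read; % is scaled to controls: 0 for no effect and ±100 for the full control effect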
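Killing of trophozoites was scored by loss of ATP luminescence after a 48 hrs anaerobic exposure to compounds at 37 deg C, using 100 cells per well.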
TGFb inhibitor = qHTS for Inhibitors of TGF-b. HepG2 CAGA-GFP TGF-b/SMAD3 reporter, GFP fluorescence, 18 h; TGF-beta stimulated, 500 pg/mL final. Potency, µM (highest dose often 46.1 µM), for the others: at the highest dose activity, negative = inhibition, most hits filed as inhibitors. 410,000 tested, 1.2% active. AID 588855, 2011; also: potency is read from the fitted curve at half-maximal effect; % is scaled to controls: 0 for no effect and ±100 for the full control effect; nearly all actives have a fitted effect of over 65% in size
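Smad-responsive CAGA-GFP expression was quantified in HEPG2 cells exposed to compounds and 500 pg/mL final TGF-beta for 18 h at 37 degrees C; unstimulated wells defined full inhibition.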
Active calls of the source: *. In the library only some 6.5% were active in any assay of this set; here they are far more common. Unless noted, calls follow the shape of the dose curve; as a rule, active = well fitted curve in the direction sought with a large enough effect; inconclusive = small, poorly fitted or top-dose-only effect, or another doubt; inactive = no such curve, though single readings can be large; an effect the other way counts as inactive or inconclusive.

How did Cc1c2cnn(CC(=O)NCc3ccccn3)c(=O)c2c(C)n1Cc1ccccc1 do in these assays?
HT1080 IDH1KD tx: 0.8%; HT1080-NT tox: 3.5%; IL1B secr inh: 10.8; HepG2 tox: -7.6%; Giardia kill: 4.9; TGFb inhibitor: -12.2%

What do the screens show for `COc1cccc(N(CC(=O)NC2CCCCC2)C(=O)c2snc(C(N)=O)c2N)c1`?
HT1080 IDH1KD tx: -3.0%; HT1080-NT tox: 1.9%; IL1B secr inh: -60.9*; HepG2 tox: -16.9%; Giardia kill: -0.7; TGFb inhibitor: -22.1%

How did CC1CC(C)CN(CCC(=O)Nc2ccc(Br)cc2)C1 (stereo unspecified) do in these assays?
HT1080 IDH1KD tx: -3.9%; HT1080-NT tox: -6.4%; IL1B secr inh: -53.7*; HepG2 tox: 1.4%; Giardia kill: -20.9; TGFb inhibitor: 8.3%

What do the screens show for `CCCCCNc1nc(N2CCCC2)c2c(c1C#N)CCN(C)C2`?
HT1080 IDH1KD tx: inconclusive; HT1080-NT tox: 29.1µM*; IL1B secr inh: -50.9*; HepG2 tox: 22.4µM*; Giardia kill: 14.1; TGFb inhibitor: inconclusive

Results for COCCCNC(=O)/C(C#N)=C/c1ccc(F)cc1 ?
HT1080 IDH1KD tx: 25.4%; HT1080-NT tox: 8.5%; IL1B secr inh: -6.0; HepG2 tox: -12.7%; Giardia kill: -9.5; TGFb inhibitor: -16.3%

How did O=C(c1ccccc1)C1OC1C(=O)c1ccccc1 (stereo unspecified) do in these assays?
HT1080 IDH1KD tx: inconclusive; HT1080-NT tox: inconclusive; IL1B secr inh: -95.7*; HepG2 tox: 6.6%; Giardia kill: 7.8; TGFb inhibitor: inconclusive

How did c1coc(Cn2nnnc2CN2CCN(C3CCCCC3)CC2)c1 do in these assays?
HT1080 IDH1KD tx: 16.7%; HT1080-NT tox: 19.0%; IL1B secr inh: 13.0; HepG2 tox: 5.4%; Giardia kill: 25.3; TGFb inhibitor: -1.6%

What do the screens show for `O=C(CN(c1cccc([N+](=O)[O-])c1)S(=O)(=O)c1ccccc1)NCc1cccnc1`?
HT1080 IDH1KD tx: 6.3%; HT1080-NT tox: 14.3%; IL1B secr inh: 13.5; HepG2 tox: 1.1%; Giardia kill: 27.4; TGFb inhibitor: 25.4%

Results for COc1ccc(CC(N)c2csc(Nc3ccc(C(C)=O)cc3)n2)cc1 (stereo unspecified) ?
HT1080 IDH1KD tx: inconclusive; HT1080-NT tox: inconclusive; IL1B secr inh: -14.1; HepG2 tox: -16.0%; TGFb inhibitor: -20.1%

What do the screens show for `CC1=CC2=NC(=O)/C(=C\c3ccc(-c4cccc(Cl)c4)o3)C(=N)N2O1`?
HT1080 IDH1KD tx: 8.2µM*; HT1080-NT tox: 10.3µM*; IL1B secr inh: 23.2; HepG2 tox: -24.9%; Giardia kill: 19.3; TGFb inhibitor: -15.3%

Results for OCCN(CCO)CC(O)COc1ccc(C23CC4CC(CC(C4)C2)C3)cc1 (stereo unspecified) ?
HT1080 IDH1KD tx: 3.9%; HT1080-NT tox: -7.5%; IL1B secr inh: inconclusive; HepG2 tox: -87.9%; Giardia kill: 5.6; TGFb inhibitor: 17.8µM*

What do the screens show for `CS(=O)(=O)c1ccc(C(=O)OCC(=O)N2CCc3ccccc32)cc1[N+](=O)[O-]`?
HepG2 tox: -12.2%; Giardia kill: 0.9; TGFb inhibitor: inconclusive

Results for COc1cc(/C=C2\SC(=Nc3ccccc3OC)NC2=O)ccc1O ?
HT1080 IDH1KD tx: 7.31µM*; HT1080-NT tox: 4.11µM*; IL1B secr inh: -60.1*; HepG2 tox: -20.0%; Giardia kill: 9.3; TGFb inhibitor: 15.9%

What do the screens show for `Cn1c(C(=O)N2CCN(c3ccc([N+](=O)[O-])cc3)CC2)cc2c(=O)[nH]c3ccccc3c21`?
HT1080 IDH1KD tx: -9.0%; HT1080-NT tox: -18.7%; IL1B secr inh: -53.7*; HepG2 tox: -2.9%; Giardia kill: -1.6; TGFb inhibitor: 0.2%

How did OCCNCCNCc1ccccc1OCc1ccccc1 do in these assays?
HT1080 IDH1KD tx: -9.1%; HT1080-NT tox: 0.5%; IL1B secr inh: inconclusive; HepG2 tox: -23.3%; Giardia kill: -1.6; TGFb inhibitor: -29.0%

How did COc1ccc(NC(=O)c2ccco2)cc1NC(=O)COc1cc(C)cc(C)c1 do in these assays?
HepG2 tox: -29.4%; TGFb inhibitor: -4.3%

How did O=C(Cn1ccc2ccccc21)Nc1ccc2c(c1)OCO2 do in these assays?
HT1080 IDH1KD tx: -3.9%; HT1080-NT tox: -8.2%; IL1B secr inh: -7.5; HepG2 tox: -2.1%; Giardia kill: -3.0; TGFb inhibitor: 13.4%

Results for CC1CCN(C(=O)C(C)OC(=O)c2ccc(S(C)(=O)=O)c([N+](=O)[O-])c2)CC1 (stereo unspecified) ?
HepG2 tox: -76.8%; Giardia kill: 4.6; TGFb inhibitor: 10µM*

How did COc1ccc(C(=O)Nc2cnc3sc(C)nn3c2=O)cc1 do in these assays?
HT1080 IDH1KD tx: 15.9%; HT1080-NT tox: 0.4%; IL1B secr inh: -1.2; HepG2 tox: 19.1%; Giardia kill: 1.4; TGFb inhibitor: 0.7%

Results for CC(C)(C)NC(=S)N1CCC2CC1c1cc(-c3ccc4c(c3)OCO4)ccc12 (stereo unspecified) ?
HT1080 IDH1KD tx: 4.7%; HT1080-NT tox: 13.3%; IL1B secr inh: -1.7; HepG2 tox: -1.5%; TGFb inhibitor: -2.7%

What do the screens show for `CS(=O)(=O)c1ccc(C(=O)OCC(=O)NCC2CCCO2)cc1[N+](=O)[O-]` (stereo unspecified)?
HepG2 tox: -51.8%; Giardia kill: -3.4; TGFb inhibitor: inconclusive

Results for Cc1ccc(S(=O)(=O)N2CCN(C(=O)CCCOc3ccc(Cl)cc3C)CC2)cc1 ?
HT1080 IDH1KD tx: -13.2%; HT1080-NT tox: -4.6%; IL1B secr inh: -62.1*; HepG2 tox: 8.4%; Giardia kill: -21.3; TGFb inhibitor: inconclusive

How did CCOC(=O)N/N=C\c1ccc([N+](=O)[O-])o1 do in these assays?
HT1080 IDH1KD tx: inconclusive; HT1080-NT tox: -10.1%; IL1B secr inh: 36.8; HepG2 tox: -48.9%; Giardia kill: -94.6*; TGFb inhibitor: inconclusive

Results for COc1ccc(NC(=O)c2cc(-c3ccccc3)nc3c2cnn3C(C)C)cc1 ?
HT1080 IDH1KD tx: -16.6%; HT1080-NT tox: -1.1%; IL1B secr inh: -70.0*; HepG2 tox: -31.4%; Giardia kill: -1.2; TGFb inhibitor: -2.5%
